# Calls of active or inactive are those of the source.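 Rule for the calls, unless noted: active = fluorescence slope after compound addition differing from the mean of all screened samples at 99.7% confidence, in either direction; inactive = the rest.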
# Experiments:
# [1] = inhibitors of TNFa-induced NFkB p65 translocation, primary screen, imaging, HUVEC, MLSMR starter and 10KST1 sets (AID 438;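 active = inhibition above 20% together with a positive visual image hit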;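 note: compound added about 3h40 before a 20 min TNFalpha stimulation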;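 for inhibition: signal is the nuclear over cytoplasmic p65 intensity ratio per well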); settings: HUVEC TNFa-induced p65 nuclear translocation; cell count: measured here: nuclei count (cytotoxicity indicator), at 2.08 µM; inhibition: at 2 µM, stronger effect = higher value, 0% TNFa-plus-vehicle, 100% no-TNFa wells
# [2] = reduction of polyQ htt aggregates in cells – imaging, exon1htt(103Q)mCFP cells, high-content imaging, primary screen (AID 483;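 active = visual image review flags a hit and inhibition of aggregation exceeds 20%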;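 note: compound exposure lasted 3 days before fixation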;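 for nuclei count: percent of the per-plate median nuclei count of sample wells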); settings: exon1htt(103Q)mCFP cell line, aggregate imaging, at 2 µM; inhibition of aggregation: stronger effect = higher value; nuclei count: measured here: cell count, toxicity
# [3] = endothelial E-selectin expression blockers – imaging, HUVEC, immunofluorescence, MLSMR starter and 10KST1 sets, primary screen (AID 487;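 active = visually confirmed hit in the image check and inhibition above 20%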;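 for inhibition: signal is fraction of cell area covered by stained E-selectin grains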;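 for nuclei count: 100% = median nuclei count of all wells on the same plate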); settings: HUVEC TNFalpha-induced E-selectin immunofluorescence imaging, at 2 µM; inhibition: stronger effect = higher value; nuclei count: measured here: cell number, toxicity
# [4] = molecular target: Voltage-gated potassium channel subunit beta-2 (Rattus norvegicus) (UniProt P62483); experiment: inhibitors of rat Kvbeta2 reductase activity – biochemical, NADPH fluorescence, primary screen (AID 622;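 active = fluorescence slope higher than the sample average by over 3 SD, cut at about -0.22 in these data, passing the limit was not always enough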;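 note: slope of raw intensity against log time taken from 70 to 1610 s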); settings: recombinant KvBeta, 4-cyanobenzaldehyde reduction, at 10 µM, stronger effect = higher value
# Chain of Voltage-gated potassium channel subunit beta-2 (Rattus norvegicus) (P62483 whole entry, looked up): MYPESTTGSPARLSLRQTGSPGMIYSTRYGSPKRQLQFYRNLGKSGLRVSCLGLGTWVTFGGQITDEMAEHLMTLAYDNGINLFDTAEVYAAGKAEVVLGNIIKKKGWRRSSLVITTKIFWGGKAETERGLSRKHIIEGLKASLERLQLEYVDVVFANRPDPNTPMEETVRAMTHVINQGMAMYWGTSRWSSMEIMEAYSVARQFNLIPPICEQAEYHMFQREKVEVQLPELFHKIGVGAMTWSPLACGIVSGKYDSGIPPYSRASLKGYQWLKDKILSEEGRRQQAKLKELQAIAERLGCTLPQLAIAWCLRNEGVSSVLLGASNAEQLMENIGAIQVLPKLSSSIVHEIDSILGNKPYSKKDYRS
# [5] = molecular target: Voltage-gated potassium channel subunit beta-2 (Rattus norvegicus) (UniProt P62483); experiment: enhancers of rat Kvbeta2 NADPH turnover – biochemical, NADPH fluorescence, primary screen (AID 623;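 active = NADPH fluorescence slope more negative than the mean of all samples by about 3 SD, 99.7% confidence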;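 note: fluorescence intensity change per second fitted from 20 to 320 s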); settings: Recombinant KvBeta, NADPH fluorescence decrease slope, 10 min; at 10 µM; stronger effect = lower value
# [6] = molecular target: Alpha-2C adrenergic receptor (Homo sapiens) (UniProt P18825); experiment: compounds altering alpha2C-coupled GIRK flux – cell-based, HEK293 alpha2C/GIRK1/2, thallium flux, primary screen (AID 624); settings: thallium flux BTC fluorescence, at 10 µM, actives lie on both sides;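 note: slope of fluorescence ratio to pre-addition baseline per second over 15 to 24 s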
# Chain of Alpha-2C adrenergic receptor (Homo sapiens) (P18825 whole entry, looked up): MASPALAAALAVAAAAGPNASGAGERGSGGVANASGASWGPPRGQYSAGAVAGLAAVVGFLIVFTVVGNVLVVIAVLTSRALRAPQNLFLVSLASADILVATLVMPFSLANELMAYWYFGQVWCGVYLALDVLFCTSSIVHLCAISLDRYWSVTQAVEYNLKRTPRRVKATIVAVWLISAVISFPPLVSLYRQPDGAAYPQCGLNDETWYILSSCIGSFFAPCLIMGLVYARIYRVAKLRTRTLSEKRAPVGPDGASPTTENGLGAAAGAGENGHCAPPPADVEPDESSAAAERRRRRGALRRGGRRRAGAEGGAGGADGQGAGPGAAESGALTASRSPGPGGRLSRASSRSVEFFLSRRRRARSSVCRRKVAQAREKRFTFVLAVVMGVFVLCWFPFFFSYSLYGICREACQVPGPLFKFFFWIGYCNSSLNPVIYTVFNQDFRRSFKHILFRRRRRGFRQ
# [7] = blockers of RIG-like receptor reporter activation – cell-based, Sendai virus stimulus, luciferase, 10K MLSCN set, TLR/RLR signaling modifier project, primary screen (AID 602276;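 active = inhibition at or above 50% at 10 µM; inactive = inhibition below 50%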;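 note: firefly luciferase from ISG56 promoter only with Renilla not read in this screen; 0% = Sendai virus plus DMSO and 100% = medium plus DMSO without virus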); settings: HEK293 RL24 IRF3 luciferase reporter, at 10 µM, stronger effect = higher value
# [8] = TLR3 IRF3 reporter activation blockers – cell-based, poly I:C stimulus, luciferase, 10K MLSCN set, primary screen (AID 602277;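 active = inhibition of the reporter signal at or above 50%; inactive = inhibition below 50%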); settings: HEK293-TLR3 RL24 IRF3 luciferase reporter, at 10 µM, stronger effect = higher value
Structure (SMILES),cell count [1],inhibition [1],inhibition of aggregation [2],nuclei count [2],inhibition [3],nuclei count [3],fluorescence slope [4],NADPH fluorescence slope [5],slope [6],inhibition [7],inhibition [8]
COC(=O)C1=C(N)Oc2cc(C)n(Cc3ccncc3)c(=O)c2C1c1cccnc1 (stereo not drawn),594,-13.5% (inactive),0% (inactive),87.4%,10.9% (inactive),104%,-0.479 (inactive),-7e-05 (inactive),0.00483 (inactive),12.8% (inactive),14.1% (inactive)
CCOC(=O)N1CCN(c2nc(-c3ccc(Cl)cc3)cs2)CC1,256,7.4% (inactive),7.8% (inactive),80.8%,-94.3% (inactive),113%,-0.35 (inactive),-3.8e-05 (inactive),0.00625 (inactive),-3.5% (inactive),-38.7% (inactive)
CCN1CCN(c2nc(C)nc3c2sc(=S)n3C)CC1,640,-4.8% (inactive),7.2% (inactive),82.9%,-24.6% (inactive),109%,-0.587 (inactive),-2.8e-05 (inactive),0.00433 (inactive),-3.52% (inactive),18% (inactive)
O=c1c2ccccc2nc(SCc2nc(-c3ccccc3)no2)n1-c1ccc(F)cc1,719,-5.5% (inactive),-12.6% (inactive),128%,-58.2% (inactive),114%,-0.538 (inactive),-3.3e-05 (inactive),0.00951 (inactive),13.8% (inactive),39.7% (inactive)
O=C1NCC(COCc2ccccc2)O1 (stereo not drawn),432,-3% (inactive),21% (inactive),87.4%,25.1% (inactive),102%,-0.496 (inactive),-5.3e-05 (inactive),0.00525 (inactive),8.89% (inactive),21% (inactive)
CCOc1ccc2[nH]cc(C(=O)N3CCN(CC)CC3)c(=O)c2c1,498,-16.7% (inactive),4.7% (inactive),77.2%,-18.9% (inactive),94.8%,-0.539 (inactive),1.9e-05 (inactive),0.00496 (inactive),-17.3% (inactive),-19.5% (inactive)
COc1cc(C2c3c(n[nH]c3C)C(=O)N2c2ccc(C)cc2)ccc1O (stereo not drawn),335,-8.1% (inactive),-6% (inactive),86.3%,-34.1% (inactive),112%,-0.586 (inactive),-2.8e-05 (inactive),0.00346 (inactive),3.65% (inactive),-2.36% (inactive)
COc1ccc(CCNC(=O)C2CCCN(c3nn4c(=O)cc(C)nc4s3)C2)cc1OC (stereo not drawn),371,-4% (inactive),10.8% (inactive),94.9%,-9% (inactive),100%,-0.403 (inactive),-5.9e-05 (inactive),0.0045 (inactive),19.7% (inactive),16.7% (inactive)
CCOc1ccc2nc(N3CCC(C(=O)N4CCN(C5CCCCC5)CC4)CC3)sc2c1,594,-0.8% (inactive),-15.4% (inactive),103%,-54% (inactive),107%,-0.553 (inactive),6.2e-06 (inactive),0.00601 (inactive),-54.1% (inactive),-73.6% (inactive)
CC(NC(=O)c1ccco1)c1ccc2c(c1)OCCO2 (stereo not drawn),418,9.3% (inactive),10% (inactive),89.2%,-95% (inactive),105%,-0.431 (inactive),-2.6e-05 (inactive),0.00638 (inactive),9.46% (inactive),15.1% (inactive)
O=C(NCc1ccccc1)N[C@@H](Cc1ccccc1)C(=O)O,666,6.9% (inactive),-0.3% (inactive),116%,4.5% (inactive),111%,-0.43 (inactive),-4.1e-05 (inactive),0.00384 (inactive),10.6% (inactive),33.8% (inactive)
Cc1ccc(-c2nnc(SC(C)C#N)n2N)cc1 (stereo not drawn),516,-3.8% (inactive),-0.7% (inactive),95.1%,-93.5% (inactive),137%,-0.587 (inactive),-3.8e-05 (inactive),0.00692 (inactive),10.4% (inactive),19% (inactive)
CCOC(=O)c1[nH]c(C)c(C(=O)Nc2ccc(C)cc2C)c1C,505,5.8% (inactive),20.1% (inactive),36.6%,-53.4% (inactive),103%,-0.585 (inactive),-1.3e-05 (inactive),0.00666 (inactive),1.87% (inactive),16.3% (inactive)
CCOC(=O)c1oc2c(CN3CCN(C)CC3)c(O)ccc2c(=O)c1-c1ccccc1OC,463,2.1% (inactive),-44.9% (inactive),86.2%,-59% (inactive),103%,-0.61 (inactive),8.1e-06 (inactive),0.00673 (inactive),9.7% (inactive),20.2% (inactive)
COc1ccc(N(CC(=O)Nc2ccc3c(c2)OCCO3)S(=O)(=O)c2cccnc2)cc1,515,-3.3% (inactive),13.1% (inactive),117%,-36.8% (inactive),122%,-0.608 (inactive),-7e-05 (inactive),0.00783 (inactive),-5.76% (inactive),17.1% (inactive)
O=C(OCC(=O)c1cccs1)C1=COCCO1,656,-7.6% (inactive),-9.8% (inactive),105%,5.3% (inactive),119%,-0.345 (inactive),-2.7e-05 (inactive),0.00586 (inactive),-24.9% (inactive),-83.1% (inactive)
Nc1c(C(=O)NCc2ccco2)nnn1Cc1ccccc1,277,-13.1% (inactive),5.9% (inactive),94.8%,-65.2% (inactive),115%,-0.399 (inactive),-4.5e-05 (inactive),0.00354 (inactive),8.14% (inactive),3.26% (inactive)
O=C(Nc1cc(C(F)(F)F)ccc1Cl)C1CCN(c2nnc(-n3cccc3)s2)CC1,329,-2.9% (inactive),6.1% (inactive),84.2%,-114% (inactive),126%,-0.39 (inactive),-5.6e-05 (inactive),0.00662 (inactive),17.2% (inactive),9.28% (inactive)
COC(=O)c1ccc(Oc2nc(NC(C)C)nc(N(C)C)n2)cc1,632,28.3% (inactive),-21.7% (inactive),94.4%,-112% (inactive),106%,-0.468 (inactive),2.5e-05 (inactive),0.00595 (inactive),-2.9% (inactive),15.7% (inactive)
CC1CCCN(c2ccc(C(=O)NCc3cccs3)cn2)C1 (stereo not drawn),632,-14.3% (inactive),-22.9% (inactive),112%,-67.5% (inactive),139%,-0.614 (inactive),-6.9e-06 (inactive),0.00612 (inactive),-37.8% (inactive),-71.3% (inactive)
CC(C)(C)NC(=O)CN(C(=O)C1CSC(=O)C1)c1ccc2c(c1)OCCO2 (stereo not drawn),612,2.9% (inactive),7.5% (inactive),95.8%,7.1% (inactive),108%,-0.362 (inactive),-6.7e-05 (inactive),0.00456 (inactive),-11.9% (inactive),-7.89% (inactive)
CC1(C)OC(=O)N(c2cccnc2)C1(C)O (stereo not drawn),597,8.1% (inactive),-2.8% (inactive),101%,41.8% (inactive),104%,-0.401 (inactive),-2.3e-05 (inactive),0.00628 (inactive),13.3% (inactive),19.9% (inactive)
CC(=O)NC1CC2CCCC(C1)N2CC(=O)Nc1ccccc1 (stereo not drawn),302,9.6% (inactive),3.9% (inactive),89.5%,26.1% (inactive),93.9%,-0.565 (inactive),-2.4e-05 (inactive),0.00646 (inactive),-13.6% (inactive),-5.22% (inactive)
O=C(c1sc2ccccc2c1Cl)N(Cc1cccs1)C1CCS(=O)(=O)C1 (stereo not drawn),677,4.4% (inactive),17.9% (inactive),90.3%,10.4% (inactive),108%,-0.579 (inactive),-2.7e-05 (inactive),0.00741 (inactive),10.4% (inactive),32.5% (inactive)
O=C(COC(=O)c1cnccn1)Nc1ccc2c(c1)OCO2,589,7.8% (inactive),-8% (inactive),103%,-56.6% (inactive),105%,-0.484 (inactive),-2.2e-05 (inactive),0.00566 (inactive),5.28% (inactive),21.1% (inactive)
CC(=O)Nc1cccc(NC(=O)CSc2nn3c(=O)c(C)nnc3s2)c1,577,5.2% (inactive),9.9% (inactive),97.9%,-0.3% (inactive),95.8%,-0.454 (inactive),-5.9e-05 (inactive),0.00534 (inactive),2.45% (inactive),20.4% (inactive)
Cc1sc2nc(SCc3nc4ccccc4[nH]3)n(Cc3ccco3)c(=O)c2c1C,585,-2.2% (inactive),17.5% (inactive),91.4%,8.2% (inactive),97.3%,-0.59 (inactive),-2e-05 (inactive),0.00556 (inactive),0.73% (inactive),-54.9% (inactive)
O=C(O)C1CC=CCC1C(=O)Nc1cccc(F)c1 (stereo not drawn),446,5.9% (inactive),-9.5% (inactive),112%,0.8% (inactive),116%,-0.432 (inactive),-2.5e-05 (inactive),0.00329 (inactive),10.2% (inactive),31.8% (inactive)

# Reference: PubChem BioAssay
